High-throughput results: PubChem, several laboratories
In the library only some 3.8% were active in any assay of this set; here they are far more common.
Jurkat NFkB inh: inhibitors of induced NF-kB luciferase reporter, primary screen, TCR NF-kB activation inhibitor project, cell-based, luminescence, uHTS. inhibition, % at 4 µM. Jurkat, PMA/ionomycin-induced NF-kB luciferase reporter. actives 0.53% (n = 330,000); in the data active = inhibition above about 50%
697 NFkB inh: inhibitors of PMA/ionomycin-induced NF-kB reporter, 697 cells, primary screen, B-cell NF-kB inhibitor project, cell-based, luminescence, uHTS. 697 B-cell NF-kB luciferase reporter, 16 h. AID 435022, 2010. inhibition, % at 4 µM. actives 0.33% (n = 330,000); in the data active = inhibition above about 35%
Shn3 inh set2: reduction of Shn3 3'UTR firefly luciferase signal, primary screen, Schnurri-3 inhibitor project, cell-based, Clone20 osteoblasts, set 2; Clone20 osteoblast Shn3 3'UTR firefly luciferase, 24 h; inhibition, % at 12.5 µM; actives 0.52% (n = 360,000);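 active = mean inhibition of at least 75% with every replicate also reaching 75%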
Gli-Sufu antag: Gli-Sufu pathway antagonists, primary screen, luciferase luminescence, Sufu-KO-LIGHT cells, uHTS; Sufu-KO-LIGHT fibroblasts, Gli luciferase reporter luminescence; inhibition, % at 5 µM; actives 0.74% (n = 340,000);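 active = inhibition above about 55%, limit read from the data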
Mdm2-MdmX inh: inhibitors of human Mdm2-MdmX association, primary screen, cell-based, luminescence, split luciferase, SaOS-2, uHTS. inhibition, % at 8 µM. SaOS-2 split-luciferase Mdm2/MdmX complementation. AID 485346, 2010. actives 3% (n = 330,000). Protein Mdm4 (Homo sapiens) + E3 ubiquitin-protein ligase Mdm2 (Homo sapiens), …;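 active = inhibition of at least 50% at 8 µM in the primary screen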
Target sequence (O15151 whole entry, looked up): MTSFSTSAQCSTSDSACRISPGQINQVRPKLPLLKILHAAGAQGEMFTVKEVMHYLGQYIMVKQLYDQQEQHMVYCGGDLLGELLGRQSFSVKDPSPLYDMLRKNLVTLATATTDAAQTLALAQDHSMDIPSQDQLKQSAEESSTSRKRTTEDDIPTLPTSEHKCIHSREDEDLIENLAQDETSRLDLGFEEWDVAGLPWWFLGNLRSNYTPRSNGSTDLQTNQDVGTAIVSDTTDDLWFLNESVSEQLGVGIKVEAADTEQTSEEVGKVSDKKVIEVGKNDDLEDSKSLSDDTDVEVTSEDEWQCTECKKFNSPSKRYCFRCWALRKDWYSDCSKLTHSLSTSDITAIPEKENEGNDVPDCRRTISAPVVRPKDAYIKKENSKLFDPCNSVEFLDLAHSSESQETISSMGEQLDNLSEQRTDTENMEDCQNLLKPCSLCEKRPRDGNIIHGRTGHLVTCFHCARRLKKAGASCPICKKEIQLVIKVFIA
Target sequence (Q00987 whole entry, looked up): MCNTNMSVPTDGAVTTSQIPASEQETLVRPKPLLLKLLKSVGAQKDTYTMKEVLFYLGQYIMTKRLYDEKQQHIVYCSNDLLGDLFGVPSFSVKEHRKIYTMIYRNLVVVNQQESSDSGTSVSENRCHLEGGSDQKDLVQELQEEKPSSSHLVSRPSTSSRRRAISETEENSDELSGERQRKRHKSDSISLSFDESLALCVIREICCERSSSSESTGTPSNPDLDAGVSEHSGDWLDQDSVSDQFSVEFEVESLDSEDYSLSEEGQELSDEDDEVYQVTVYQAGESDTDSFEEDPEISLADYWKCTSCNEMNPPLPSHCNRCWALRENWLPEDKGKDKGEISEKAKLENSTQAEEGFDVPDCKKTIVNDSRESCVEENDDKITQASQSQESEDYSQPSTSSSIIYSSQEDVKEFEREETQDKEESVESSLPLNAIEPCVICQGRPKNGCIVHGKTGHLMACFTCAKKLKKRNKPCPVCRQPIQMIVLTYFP
Mdm2-MdmX conf: Mdm2-MdmX complex disruptors, retested hits, confirmation, luminescence, single concentration; shares compounds with Mdm2-MdmX inh; Mdm2-MdmX binding, luminescent assay; inhibition, % at 8 µM; actives 55% (n = 10,000); in the data active = inhibition above about 40%
FLuc counter: full-length luciferase signal inhibition, confirmation, counter-screen for Mdm2/MdmX interaction inhibitor project, cell-based, single concentration, SaOS-2 | shares compounds with Mdm2-MdmX inh | SaOS-2 full-length luciferase counterscreen, luminescence | inhibition, % at 8 µM | actives 77% (n = 6,200);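 active = mean inhibition at 8 µM reaching about 37%, which flags the compound as non-specific, limit read from the data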;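 note: p53-null SaOS-2 cells with luciferase driven by a doxycycline-inducible promoter; compound on cells about two nights before reading with doxycycline added after day one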
A number is an active result; - = inactive; ? = inconclusive; . = not tested or not shown; + = active, no number.

SMILES	Jurkat NFkB inh	697 NFkB inh	Shn3 inh set2	Gli-Sufu antag	Mdm2-MdmX inh	Mdm2-MdmX conf	others
O=c1oc(-c2ccccc2)cc(Cl)c1Cl	-	-	-	-	94	81	FLuc counter=-
CCn1cc(/C=C(\NC(=O)c2ccc(OC)c(OC)c2)C(=O)NCCCN2CCOCC2)c2ccccc21	-	-	-	-	-	.
CCCOc1ccc(-c2nnc(-c3cccs3)o2)cc1	-	-	-	-	-	.
O=C(Cn1cnc2c(nnn2Cc2ccc(F)cc2)c1=O)Nc1ccc2c(c1)OCCO2	-	-	-	-	71	-
Cc1cc(C)n2ncc(C(=O)O)c2n1	-	-	-	-	-	.
Cc1ccc(/C=C/C(O)=C2/C(=O)N(C)C3(C)CC2c2ccccc2O3)cc1 (stereo not given)	-	-	-	-	83	42	FLuc counter=-
CO/N=C(/CNC(=O)c1ccc(F)cc1)c1ccc(Cl)cc1	-	-	-	-	-	.
Cc1ccc(S(=O)(=O)Nc2ccc3c(c2)C(=O)N([C@H](C)CO)C[C@H](C)[C@@H](CN(C)Cc2ccccc2)O3)cc1	-	-	-	-	-	.
COc1ccc(/C=C2\SC(=S)N(CCC(=O)N3CCCCC3CCO)C2=O)cc1 (stereo not given)	-	-	-	-	-	.
CN1C(=O)NC(c2cccc([N+](=O)[O-])c2)C2=C1CCCC2=O (stereo not given)	-	-	-	-	-	.
CCOc1ccccc1C=NNC(=O)C1CC1	.	.	-	-	.	.
CCc1cc(=O)oc2cc(C)cc(OC(C)C(=O)NCc3cccnc3)c12 (stereo not given)	-	-	-	-	-	.
Cc1ccc(S(=O)(=O)N2CC(O)C2)cc1	-	-	-	-	-	.
COC(=O)[C@@]12CCCCN1[C@H](c1ccc(-c3cccc(Cl)c3)cc1)[C@@H]1C(=O)N(C)C(=O)[C@@H]12	-	-	-	-	77.8	-
COc1ccc2cc3c(N)nn(C(=O)c4ccccc4Cl)c3nc2c1	-	-	-	-	92.6	93.3	FLuc counter=50.6
COc1ccc(-n2cc(CNC3CCN(C)CC3)c(-c3cccc(F)c3)n2)cc1	-	-	-	-	66	57	FLuc counter=41
O=c1[nH]c(=S)[nH]c2nccnc12	.	.	-	-	.	.
O=C(NCc1ccccc1)c1cc(C2CCCCN2C(=O)c2ccc(Cl)cc2)on1 (stereo not given)	.	.	-	.	.	.
COCCNC(=O)c1cccc(OC2CCN(Cc3ccc(OC(F)F)cc3)CC2)c1	-	-	-	-	-	.
CN(C(=O)C1CCC(=O)N(Cc2ccccc2F)C1)C1CCOCC1 (stereo not given)	-	-	-	-	-	.
COc1ccc(OC)c(/C=C/c2ccc3cccc(O)c3n2)c1	-	-	-	.	93.1	-
CCCNC(=O)CN1C(=O)COc2ccc(S(=O)(=O)N3CC(C)CC(C)C3)cc21 (stereo not given)	-	-	-	-	-	.
CCOc1ccc2nc(C)cc(Nc3ccc4c(c3)OCCO4)c2c1	-	-	-	-	-	.
CC[C@]12C(=O)N(C)C[C@H]([C@@H]3C(=O)N(C)C(=O)[C@@H]31)N2C(=O)c1ccc(Br)cc1	.	.	-	-	.	.
Cc1cc(N2CCN(C)CC2)nc2ccc(NC(=O)CCC(=O)NCCc3ccc(Cl)cc3)cc12	-	-	-	-	-	.
SMILES	Jurkat NFkB inh	697 NFkB inh	Shn3 inh set2	Gli-Sufu antag	Mdm2-MdmX inh	Mdm2-MdmX conf	others
Cc1ccc(CNC(=O)COc2ccc(C(=O)c3ccc(F)cc3)cc2)cc1	-	-	-	-	51.5	53.7	FLuc counter=63.9
Cc1ccc(Cn2c(O)c(N=O)c3ccccc32)cc1	-	-	-	-	-	.
Cc1ccc(-c2nnc(N3CCN(C(=O)c4cccs4)CC3)c3ccccc23)cc1	-	-	-	-	55	-
CCOC(=O)c1c(C)[nH]c(C)c1S(=O)(=O)NCCN1CCN(c2cc(Cl)ccc2C)CC1	-	-	-	-	59	-
O=C(Nc1nnc(-c2ccccc2SCc2ccccc2)s1)Nc1ccccc1F	-	-	-	-	76	-
O=C(CN1C(=O)c2ccccc2S1(=O)=O)c1ccc(O)c(O)c1	-	-	.	-	55.7	55.0	FLuc counter=74.3
COc1cccc(/C=C/C(=O)c2ccc(NS(=O)(=O)c3ccc(C)cc3)cc2)c1	-	-	-	-	71	-
CN(C)CCN(C(=O)CCS(=O)(=O)c1ccccc1)c1nc2c(F)cccc2s1	-	-	-	-	-	.
O=C(CN1C(=O)C(=O)N(Cc2ccco2)C1=O)Nc1ccccc1	-	-	-	-	-	.
Cc1ccc(C)c(Nc2cc(C)nc(-c3ccccc3O)n2)c1	-	-	-	-	59	62	FLuc counter=49
C/C(=N\NC(=O)c1cc(C)oc1C)c1ccc(C)c([N+](=O)[O-])c1	-	-	-	-	96	-
COc1cc(/C=C/c2ccc3cccc(O)c3n2)ccc1O	-	-	-	-	99.7	-
CCCCNc1c(-c2ccc(OC)c(SC(C)CC)c2)nc2ccc(C)cn12 (stereo not given)	-	-	-	-	89	-
COc1ccc(C(=O)Oc2cc(/C=N/NC(N)=S)ccc2OC)cc1	-	-	-	-	-	.
COc1ccc(-c2cc(C(F)F)n3ncc(C(=O)N4CCc5ccccc54)c3n2)cc1	-	-	-	-	66.6	55.7	FLuc counter=72.5
CC(C)[C@H](CO)Nc1nc(NCc2ccc(S(N)(=O)=O)cc2)c2ncn(C(C)C)c2n1	-	-	-	-	79	64	FLuc counter=51
Cc1ccc(C(=O)NC(=C(Cl)Cl)S(=O)(=O)c2ccc(Cl)cc2)cc1	-	-	-	-	-	.
COc1cc(Br)cc(/C=C/c2ccc3cccc(O)c3n2)c1O	-	-	-	-	80.9	68.2	FLuc counter=51.0
N#Cc1ccc(N/N=C/c2cn(-c3ccccc3)nc2-c2ccccc2)c([N+](=O)[O-])c1	-	-	-	-	91	-
COc1ccccc1C(c1c(O)nc(SC)[nH]c1=O)c1c(O)nc(SC)[nH]c1=O	-	-	-	-	-	.
COc1cc(C(=O)Nc2cccc(S(=O)(=O)NCc3ccco3)c2)cc(OC)c1OC	-	-	-	-	69	-	FLuc counter=98
N#C/C(=C\c1ccc(-c2cccc([N+](=O)[O-])c2)o1)c1nnc(N2CCOCC2)n1-c1ccccc1	-	-	.	.	-	.
O=C(Cc1ccccc1)Nc1ccc(S(=O)(=O)N2CCOCC2)cc1	-	-	-	-	-	.
CCCCOC(=O)Cn1c2ccc(OC)cc2c2nc3ccccc3nc21	-	-	-	-	75	-
CCOC(=O)c1cnc(-n2nc(C)cc2C)nc1NC1CCCC1	-	-	?	-	76.2	41.8	FLuc counter=43.2
Clc1ccc(-c2cccs2)nn1	-	-	-	-	-	.
Cc1cc(C(=O)COC(=O)c2cccc(S(=O)(=O)N(C)C)c2)c(C)n1CC1CCCO1 (stereo not given)	-	-	-	-	-	.
Cc1cccc(-c2nnc(SC(C)C(=O)N3CCOCC3)o2)c1 (stereo not given)	-	-	-	-	-	.
